RTF Ca sens act = cardiac RTF calcium sensitization; P19429+P45379; IANBD-labeled TnC RTF fluorescence at EC20 calcium; 0% EC20 calcium, 100% full calcium; activation, % at 7.2 µM; hit rate 0.24% among 340,000;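 active = activation above the mean over all tested compounds plus 3 SD, cut at about 30% in these data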;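 note: rise in fluorescence read as greater calcium sensitivity of cardiac thin filaments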
TPT1 inh = C. albicans TPT1 enzyme inhibition; recombinant caTPT1, FP RNA substrate dephosphorylation; inhibition, % at 5 µM; hit rate 0.81% among 300,000;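 active = inhibition above the mean of all tested compounds plus 3 SD, set per screening campaign, cut at about 24% in these data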;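 note: plate controls were DMSO alone for no effect and ferristatin control at 100 nM for full effect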
RTF Ca sens inh = cardiac RTF calcium desensitization; P19429+P45379; IANBD-labeled cardiac RTF, Ca2+ fluorescence; inhibition, % at 7.15 µM; hit rate 0.12% among 340,000; AID 493244;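 active = inhibition above the mean inhibition of all tested compounds plus 3 SD, cut at about 17% in these data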;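 note: assay run at fixed EC70 calcium of 1.6 mM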
IDE cell activ = boosts human insulin-degrading enzyme activity in HEK cells; P14735; FAbeta-B cleavage, fluorescence polarization; 0% vehicle, 100% cell-free pure enzyme wells; activation, % at 5.96 µM; hit rate 0.073% among 340,000;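 active = activation above the mean of all tested compounds plus 3 SD, set per screening campaign, cut at about 17% in these data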
Target sequence (P14735 whole entry, looked up): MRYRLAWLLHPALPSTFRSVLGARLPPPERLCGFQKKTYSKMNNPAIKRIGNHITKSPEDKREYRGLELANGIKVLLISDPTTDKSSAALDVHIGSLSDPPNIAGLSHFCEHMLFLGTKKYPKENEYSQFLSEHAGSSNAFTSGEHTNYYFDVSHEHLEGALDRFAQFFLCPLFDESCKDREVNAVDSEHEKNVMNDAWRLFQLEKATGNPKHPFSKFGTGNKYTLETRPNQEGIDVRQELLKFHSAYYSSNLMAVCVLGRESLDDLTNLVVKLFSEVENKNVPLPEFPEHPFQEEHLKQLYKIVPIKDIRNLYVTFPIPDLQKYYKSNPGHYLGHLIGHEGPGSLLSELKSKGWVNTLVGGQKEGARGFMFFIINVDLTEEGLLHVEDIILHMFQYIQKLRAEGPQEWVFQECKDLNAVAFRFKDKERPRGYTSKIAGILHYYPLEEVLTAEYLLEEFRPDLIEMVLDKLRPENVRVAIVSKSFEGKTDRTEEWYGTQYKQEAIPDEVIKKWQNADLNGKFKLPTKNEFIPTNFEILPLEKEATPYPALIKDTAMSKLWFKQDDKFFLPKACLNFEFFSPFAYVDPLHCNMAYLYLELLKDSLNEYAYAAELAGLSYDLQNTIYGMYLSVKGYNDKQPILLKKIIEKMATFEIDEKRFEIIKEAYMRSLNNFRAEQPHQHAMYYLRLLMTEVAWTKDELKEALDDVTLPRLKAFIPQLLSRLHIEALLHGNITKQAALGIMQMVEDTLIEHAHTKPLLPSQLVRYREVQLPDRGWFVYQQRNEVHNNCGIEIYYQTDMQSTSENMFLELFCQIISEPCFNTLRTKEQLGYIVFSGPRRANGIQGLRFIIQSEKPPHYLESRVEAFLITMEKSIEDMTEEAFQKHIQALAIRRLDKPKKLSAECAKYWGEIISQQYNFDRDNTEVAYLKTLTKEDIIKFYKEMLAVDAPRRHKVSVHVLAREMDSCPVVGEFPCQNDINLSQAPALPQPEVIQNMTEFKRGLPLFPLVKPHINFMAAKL
IDE inh = inhibits human insulin-degrading enzyme in HEK cells; P14735; hit rate 0.41% among 320,000; inhibition, % at 5.59 µM; FAbetaB cleavage, fluorescence polarization;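 active = percent inhibition above the average of all tested compounds plus 3 SD, set per screening campaign, cut at about 16% in these data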;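 note: IDE supplied by intact live HEK cells; FP after avidin binding of uncleaved biotin substrate so inhibition keeps polarization high; 0% = DMSO wells and 100% = 60 µM reference IDE inhibitor Ii1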
CRFR2-BP ag = CRF-BP/CRF-R2 complex agonism. activation, % at 13.2 µM. HEK293 CRF-R2/CRF-BP, calcium dye fluorescence (FLIPR); percent of saturating CRF peptide response. AID 588473. hit rate 0.46% among 350,000;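 active = activation of at least 50%, plus an integration ratio under a set limit after plate pattern correction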;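 note: plate controls were neutral control wells without compound for no effect and CRF at EC100 for full effect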
IDE cell inh cf = cellular human IDE inhibition, confirmation | shares compounds with IDE inh | HEK cells, FAbetaB cleavage, fluorescence polarization | inhibition, % at 5.59 µM | hit rate 51% among 1,200 | AID 435028;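 active = mean inhibition across triplicate wells above the cutoff set by the earlier primary insulin-degrading enzyme screen, cut at about 16% in these data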;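 note: 0% = DMSO wells and 100% = 60 µM reference IDE inhibitor Ii1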
HEK cytotox = counter-screen for IDE inhibitors: cytotoxicity in HEK cells. shares compounds with IDE inh. hit rate 28% among 1,200. HEK293 cytotoxicity, ATP luminescence. inhibition, % at 5.59 µM; in the data active = inhibition above about 22%;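 note: 0% = vehicle wells and 100% = reference cytotoxic drug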
Numbers without * were called inactive; x = no result shown. Only some compounds are listed: those with a hit (about 1.5% of all), similar ones and a draw of the others.

SMILES | RTF Ca sens act | TPT1 inh | RTF Ca sens inh | IDE cell activ | IDE inh | CRFR2-BP ag | IDE cell inh cf | HEK cytotox
O=S(=O)(O)c1cc(O)c2cc(Nc3ccccc3)ccc2c1 | -13 | x | 16 | -4 | x | -2 | x | x
O=C(CNC(=O)c1ccc(S(=O)(=O)N2CCCC2)cc1)N/N=C/c1ccc(Cl)cc1 | 1 | -2 | 6 | -4 | 7 | 2 | x | x
CC1(C(=O)O)CCC(C(=O)Nc2ccc(OC(F)(F)Cl)cc2)C1(C)C (stereo not given) | -3 | -2 | -3 | 3 | 5 | -2 | x | x
Oc1[nH]c(N=C2N=c3ccccc3=N2)c2ccccc12 | 0 | 0 | -15 | -16 | 26* | 0 | 20* | 76*
COc1c(/C=C2\SC(=Nc3ccccc3Cl)NC2=O)cccc1[N+](=O)[O-] | -3 | 1 | -7 | 3 | 6 | -5 | x | x
Cn1c(N)c(C(=O)COC(=O)CSc2ccc3ccccc3c2)c(=O)n(C)c1=O | -2 | 2 | 3 | -4 | 18* | -1 | 6 | 7
CCOc1cc(-c2nc3n(c(=O)c2C#N)CCS3)ccc1O | 1 | 4 | -11 | -31 | 25* | -2 | 41* | 15
O=c1oc2ccc(Br)cc2cc1-c1nc2ccccc2o1 | -8 | 0 | -6 | -22 | 20* | -1 | 73* | 10
O=C(CN1CCN(Cc2ccccc2Cl)CC1)N/N=C/C=C/c1ccccc1[N+](=O)[O-] | 3 | -4 | -19 | -18 | 22* | 0 | 10 | 12
Cc1ccccc1-n1ncc(C(C)NC(=O)c2ccco2)c1C (stereo not given) | -5 | -2 | -14 | 0 | -1 | -1 | x | x
CC(=O)Oc1ccccc1/C=C/c1nc2ccccc2c(=O)o1 | 0 | 0 | -10 | -3 | 6 | -1 | x | x
Cc1cc(O)ccc1N/C=C(\C#N)c1nc2ccccc2o1 | -11 | 4 | -7 | 7 | 0 | 1 | x | x
CCOc1ccc(NC(=O)CSc2nc3c(c(=O)n2C)SC(C)C3)cc1 (stereo not given) | -6 | -1 | -8 | -35 | 16* | -1 | 11 | 17
CC1CCN(c2ccc3c(c2)S(=O)(=O)c2cccc(C(=O)NC[C@@H]4CCCO4)c2C3=O)CC1 | 6 | x | -21 | -8 | 22* | 21 | 21* | 26*
CC1(c2ccc(OC(F)F)cc2)NC(=O)N(CC(=O)Nc2ccc(OC(F)F)cc2)C1=O (stereo not given) | -2 | 0 | 1 | 1 | -4 | 47 | x | x
CCN(C(=O)COC(=O)c1cc2ccccc2cc1OC)c1c(N)n(Cc2ccccc2)c(=O)[nH]c1=O | -2 | x | -7 | 0 | x | 0 | x | x
Cn1c(SCCOc2ccc(Cl)cc2)nnc1-c1ccncc1 | 1 | 0 | -5 | -48 | 44* | -3 | 15 | 16
COc1ccc(C(=O)N2CCC(C(=O)N3CCN(c4ccccc4)CC3)CC2)cc1 | 1 | -1 | 0 | -1 | 4 | -2 | x | x
COc1ccc(C2CC(c3ccc(C)o3)=NN2C(C)=O)cc1 (stereo not given) | 0 | -1 | -6 | -4 | -9 | -3 | x | x
COc1ccc(-n2sc3ccc(F)cc3c2=O)cc1 | -1 | x | -15 | -23 | 58* | 25 | 35* | 81*
O/C=c1\ccc2cccc3nc(C(F)(F)F)nc1c23 | 124* | -2 | -81 | -54 | 26* | 97* | 103* | 41*
Clc1nc(Nc2ccc(N3CCOCC3)cc2)c2ccccc2n1 | 6 | 1 | 12 | -1 | -1 | 17 | x | x
CCn1c(-c2ccc(-c3ccccc3)cc2)c[nH]c1=S | -7 | 6 | 5 | -7 | 16* | 1 | -3 | 18
CN(C(=O)COC(=O)/C=C/c1cccs1)C1CCCCC1 | -4 | x | -12 | 4 | 3 | -4 | x | x
COc1cc(/C=C/c2nc3ccccc3s2)cc(OC)c1O | 9 | 16 | -2 | -101 | 142* | 1 | 103* | 16
SMILES | RTF Ca sens act | TPT1 inh | RTF Ca sens inh | IDE cell activ | IDE inh | CRFR2-BP ag | IDE cell inh cf | HEK cytotox
COc1ccc(NC2CCCN(C(=O)c3ccc(C(C)=O)s3)C2)cc1 (stereo not given) | -3 | -5 | 0 | 10 | 5 | 1 | x | x
CCOC(=O)N1CCN(CC(O)COc2ccc(-c3ccccc3)cc2)CC1 (stereo not given) | 0 | 0 | -6 | -17 | 17* | -2 | 10 | 11
COc1cc(/C=C2/SC(=S)N(C)C2=O)ccc1OC(=O)c1ccco1 | 15 | 7 | -1 | -26 | 24* | 4 | 63* | 9
COc1ccccc1Cn1[nH]nnc1=S | 3 | 3 | 2 | -1 | 2 | -1 | x | x
CCc1ccc(OCC(=O)O/N=C(\N)c2cccnc2)cc1 | x | -3 | x | x | 17* | 0 | 3 | 11
CN(CC(=O)Nc1cc(S(=O)(=O)N2CCCC2)ccc1Cl)Cc1nc2ccccc2c(=O)[nH]1 | -2 | x | -1 | -5 | x | -1 | x | x
O=C(O)c1cc(-c2ccccc2)nc2nc(N3CCCCC3)sc12 | x | -3 | x | x | -4 | x | x | x
COc1ccc(CNC(=O)COC(=O)c2ccc(S(=O)(=O)N3CCCCC3)cc2)cc1 | -3 | x | 6 | 4 | -1 | 3 | x | x
COc1ccc(NC(=O)CSc2nnc3n2CCCCC3)cc1OC | x | x | x | x | x | -1 | x | x
O=C(Nc1ccccc1[N+](=O)[O-])OCC=Cc1ccccc1 | x | x | x | x | x | 1 | x | x
O=C(CNC(=O)c1ccc(Oc2ccccc2)cc1)OCc1ccc(Br)cc1 | 6 | -2 | 4 | -21 | 28* | 4 | 6 | 4
Cc1ccc(CSc2nnc(SCC(=O)N/N=C/C=C/c3ccco3)s2)cc1 | 1 | 8 | 3 | 0 | 1 | -2 | x | x
Cn1c(SCc2nc(-c3ccc(Cl)cc3)no2)nnc1-c1cccs1 | 0 | -2 | 0 | -13 | 16* | -1 | 8 | 9
Cc1ccc(-c2cc(C(=O)Nc3ccc(S(=O)(=O)N4CC(C)OC(C)C4)cc3)[nH]n2)c(O)c1 (stereo not given) | -2 | -1 | 3 | -16 | 20* | 2 | 8 | 32*
O=C(/C=C/c1ccc([N+](=O)[O-])cc1)c1ccco1 | 1 | -1 | -6 | 0 | 0 | 3 | x | x
C=CCNc1ncnc2c1[nH]c1ccc(Cl)cc12 | -3 | 1 | 0 | -30 | 30* | 17 | 13 | 47*
O=C(NCc1ccccn1)c1cc(-c2ccc(Cl)cc2)oc1C(F)(F)F | x | -3 | x | x | 16* | -6 | 0 | 9

Assay outcomes as filed in PubChem BioAssay.
